Out of some 5,500 compounds screened, about 2,000 (36%) were called active. About 18% were inconclusive and are not listed. Rule as the data show it: active = normalized growth mostly below about 0.91 (no sharp cut-off); inconclusive = no clear call, values can overlap the other calls; inactive = mostly above about 0.92. Some of the results follow.
Experiment: chemical genetic growth profiling, strain panel (AID 1159580);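 also: tested at 20 µM; growth read once vehicle control cultures reached saturation at 30 °C; 1 = growth at the plate median or of vehicle wells; lower values mean less growth of the strain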
Conditions: S. cerevisiae deletion strains, growth OD

Measured: normalized growth

CC1(C)C(=O)N(CCN2CCC(C(=O)c3ccc(F)cc3)CC2)c2ccccc21
inactive: locus YAL013W, strain DEP1, active compounds read low 0.998 | locus YAL040C, strain CLN3, active compounds read low 1.01 | locus YCL061C, strain MRC1 (second series), active compounds read low 0.999 | locus YDR150W, strain NUM1, active compounds read low 0.998 | locus YDR363W, strain ESC2, active compounds read low 0.992 | locus YER002W, strain NOP16, active compounds read low 1.01 | locus YGR229C, strain SMI1, active compounds read low 0.993 | locus YNL128W, strain TEP1, active compounds read low 1.03 | locus YNL175C, strain NOP13, active compounds read low 1.02 | locus YNL197C, strain WHI3, active compounds read low 1.02 | locus YNL224C, strain SQS1, active compounds read low 1.02 | locus YNL322C, strain KRE1, active compounds read low 1 | locus YOR083W, strain WHI5 (second series), active compounds read low 0.969 | locus YPL055C, strain LGE1, active compounds read low 0.982

CC1C(c2ccccc2)N(C)C(c2ccccc2)CC1(O)c1ccc(F)cc1 (stereo not given)
active: locus YHR030C, strain SLT2, active compounds read low 1.26 [resistant]
inactive: locus YAR019C, strain CDC15, active compounds read low 0.988 | locus YBL105C, strain PKC1, active compounds read low 0.991 | locus YBR135W, strain CKS1, active compounds read low 0.99 | locus YBR136W, strain MEC1, active compounds read low 0.994 | locus YBR160W, strain CDC28, active compounds read low 0.995 | locus YDL017W, strain CDC7, active compounds read low 0.997 | locus YDL028C, strain MPS1, active compounds read low 1 | locus YDL101C, strain DUN1, active compounds read low 0.986 | locus YDL108W, strain KIN28, active compounds read low 1.01 | locus YDL132W, strain cdc53, active compounds read low 0.989 | locus YDL214C, strain PRR2, active compounds read low 0.976 | locus YDR052C, strain DBF4, active compounds read low 0.995 | locus YDR054C, strain cdc34, active compounds read low 0.993 | locus YDR226W, strain ADK1, active compounds read low 0.992 | locus YDR477W, strain SNF1, active compounds read low 0.992 | locus YER123W, strain YCK3, active compounds read low 0.934 | locus YER133W, strain GLC7, active compounds read low 0.995 | locus YFL009W, strain cdc4, active compounds read low 0.989 | locus YFL029C, strain CAK1, active compounds read low 0.99 | locus YFR003C, strain YPI1, active compounds read low 0.999 | locus YFR019W, strain FAB1, active compounds read low 0.996 | locus YFR028C, strain CDC14, active compounds read low 0.984 | locus YGR040W, strain KSS1, active compounds read low 0.997 | locus YGR052W, strain FMP48, active compounds read low 1.11 | locus YGR092W, strain DBF2, active compounds read low 0.968 | locus YHR079C, strain IRE1, active compounds read low 1.14 | locus YHR082C, strain KSP1, active compounds read low 1.13 | locus YHR205W, strain SCH9, active compounds read low 0.979 | locus YIL147C, strain SLN1, active compounds read low 1 | locus YJL095W, strain BCK1, active compounds read low 1.1 | locus YJL128C, strain PBS2, active compounds read low 0.952 | locus YJL157C, strain FAR1, active compounds read low 0.972 | locus YJR016C, strain ILV3, active compounds read low 0.989 | locus YJR066W, strain TOR1 (second series), active compounds read low 0.983 | locus YJR066W, strain TOR1, active compounds read low 1.13 | locus YKL048C, strain ELM1, active compounds read low 0.982 | locus YKL067W, strain YNK1, active compounds read low 0.98 | locus YKL101W, strain HSL1, active compounds read low 0.99 | locus YKL193C, strain SDS22, active compounds read low 0.994 | locus YKL203C, strain TOR2, active compounds read low 1.06 | locus YLR113W, strain HOG1, active compounds read low 1.04 | locus YLR133W, strain CKI1, active compounds read low 0.98 | locus YLR403W, strain SFP1, active compounds read low 0.99 | locus YML070W, strain DAK1, active compounds read low 0.973 | locus YMR001C, strain CDC5, active compounds read low 0.982 | locus YMR205C, strain PFK2 (second series), active compounds read low 0.989 | locus YMR277W, strain FCP1, active compounds read low 0.997 | locus YNL006W, strain LST8, active compounds read low 0.977 | locus YNL020C, strain ARK1, active compounds read low 0.984 | locus YNL161W, strain CBK1, active compounds read low 1 | locus YNL183C, strain NPR1, active compounds read low 1.14 | locus YNL207W, strain RIO2, active compounds read low 0.999 | locus YNL222W, strain SSU72, active compounds read low 0.99 | locus YNL307C, strain MCK1 (second series), active compounds read low 0.987 | locus YOL078W, strain AVO1, active compounds read low 0.992 | locus YOL136C, strain PFK27, active compounds read low 0.99 | locus YOR061W, strain CKA2, active compounds read low 0.972 | locus YOR119C, strain RIO1, active compounds read low 1.04 | locus YOR231W, strain MKK1, active compounds read low 1.1 | locus YOR329C, strain SCD5, active compounds read low 0.992 | locus YPL031C, strain PHO85, active compounds read low 0.984 | locus YPL153C, strain RAD53, active compounds read low 0.983 | locus YPL204W, strain HRR25, active compounds read low 1 | locus YPL209C, strain IPL1, active compounds read low 1 | locus YPL256C, strain CLN2, active compounds read low 1.1 | locus YPR025C, strain CCL1, active compounds read low 0.995 | locus YPR106W, strain ISR1, active compounds read low 0.999 | locus YPR111W, strain DBF20, active compounds read low 0.99 | strain NNK1, active compounds read low 0.998 | strain TSCII, active compounds read low 0.987
